Common to all, as to test: DAPPL (digital affinity profiling via proximity ligation, sequencing); 10 mM Tris-HCl pH 7.5, 50 mM NaCl, 1 mM DTT, 4% glycerol, room temperature, 30 min; GST-TFs on glutathione beads, 16-mer random dsDNA library, 0.1% formaldehyde crosslink after washing; high values mean tight binding
Conditions in all cases: protein: recombinant; tags: N-terminal GST; dsDNA, one strand shown

For one assay, the target named is T1, GABPA (Homo sapiens, UniProt Q06546 1-454).
T1 sequence: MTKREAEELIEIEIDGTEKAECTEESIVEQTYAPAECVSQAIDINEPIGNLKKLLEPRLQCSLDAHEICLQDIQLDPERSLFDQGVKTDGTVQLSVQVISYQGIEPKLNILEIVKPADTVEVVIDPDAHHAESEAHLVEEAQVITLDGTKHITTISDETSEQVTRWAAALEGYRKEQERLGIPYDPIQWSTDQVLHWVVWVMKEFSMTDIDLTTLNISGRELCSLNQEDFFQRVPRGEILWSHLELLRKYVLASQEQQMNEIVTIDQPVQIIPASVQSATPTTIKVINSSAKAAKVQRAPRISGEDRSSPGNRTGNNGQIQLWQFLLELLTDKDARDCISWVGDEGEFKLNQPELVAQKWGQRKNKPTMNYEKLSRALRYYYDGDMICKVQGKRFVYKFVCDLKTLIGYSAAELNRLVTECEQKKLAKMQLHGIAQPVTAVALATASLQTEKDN
A digest of the protocol: (§1)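 Sequencing on an Illumina NextSeq500 followed washing, crosslinking with 0.1% formaldehyde, proximity ligation (BsaI/T4 ligase, 1 h, 37 °C) and PCR amplification of pools that had been incubated for 30 min at room temperature with 200 nmole of a random double-stranded 16-mer DNA library in Tris/NaCl/DTT/glycerol buffer. Each pool held DNA-barcoded human transcription factors, expressed in yeast as GST fusions and captured on glutathione beads, plus a tag-only sample. Binding signal is a hexamer's read frequency for a factor divided by its frequency in the tag-only sample.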

For another assay, the target named is T2, ERG (Homo sapiens, UniProt P11308 1-479).
T2 sequence: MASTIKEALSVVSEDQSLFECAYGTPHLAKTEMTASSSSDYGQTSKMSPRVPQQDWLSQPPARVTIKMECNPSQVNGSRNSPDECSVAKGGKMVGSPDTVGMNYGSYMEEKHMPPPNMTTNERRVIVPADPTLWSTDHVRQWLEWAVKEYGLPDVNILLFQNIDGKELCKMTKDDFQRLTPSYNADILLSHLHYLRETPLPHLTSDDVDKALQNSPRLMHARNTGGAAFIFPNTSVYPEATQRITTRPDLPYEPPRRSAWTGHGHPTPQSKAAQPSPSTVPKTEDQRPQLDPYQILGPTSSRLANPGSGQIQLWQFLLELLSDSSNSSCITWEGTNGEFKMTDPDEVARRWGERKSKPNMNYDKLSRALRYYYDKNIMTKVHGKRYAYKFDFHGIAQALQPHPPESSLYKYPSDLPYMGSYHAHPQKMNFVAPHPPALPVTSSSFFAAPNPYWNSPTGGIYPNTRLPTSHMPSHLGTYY
The procedure, abridged: as §1

The target of the next assay is ELF1 (Homo sapiens, UniProt P32519 1-619). A digest of the protocol:
as §1

Another assay addresses T3, EHF (Homo sapiens, UniProt Q9NZC4 1-300).
T3 sequence: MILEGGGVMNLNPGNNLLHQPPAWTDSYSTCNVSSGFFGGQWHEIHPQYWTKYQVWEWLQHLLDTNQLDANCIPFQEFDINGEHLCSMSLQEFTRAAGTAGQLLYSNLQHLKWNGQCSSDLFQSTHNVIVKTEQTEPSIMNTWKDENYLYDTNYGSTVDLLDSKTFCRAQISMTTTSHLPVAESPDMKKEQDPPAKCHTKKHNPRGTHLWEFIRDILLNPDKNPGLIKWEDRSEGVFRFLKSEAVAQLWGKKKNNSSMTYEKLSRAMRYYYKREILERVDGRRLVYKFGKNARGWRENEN
The procedure, abridged:
as §1

In a further assay the target is T4, SPIC (Homo sapiens, UniProt Q8N5J4 1-248).
T4 sequence: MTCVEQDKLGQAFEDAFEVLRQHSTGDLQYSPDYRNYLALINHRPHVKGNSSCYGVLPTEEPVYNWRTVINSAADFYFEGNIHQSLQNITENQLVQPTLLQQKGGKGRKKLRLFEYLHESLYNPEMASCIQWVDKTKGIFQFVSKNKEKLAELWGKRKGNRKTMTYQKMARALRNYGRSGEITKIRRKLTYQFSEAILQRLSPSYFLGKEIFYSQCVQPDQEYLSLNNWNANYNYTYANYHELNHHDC
A digest of the protocol:
as §1

A further assay has as its target ELF4 (Homo sapiens, UniProt Q99607 1-663). A digest of the protocol:
as §1

For the next assay, the target named is T5, ELK4 (Homo sapiens, UniProt P28324-2 1-405).
T5 sequence: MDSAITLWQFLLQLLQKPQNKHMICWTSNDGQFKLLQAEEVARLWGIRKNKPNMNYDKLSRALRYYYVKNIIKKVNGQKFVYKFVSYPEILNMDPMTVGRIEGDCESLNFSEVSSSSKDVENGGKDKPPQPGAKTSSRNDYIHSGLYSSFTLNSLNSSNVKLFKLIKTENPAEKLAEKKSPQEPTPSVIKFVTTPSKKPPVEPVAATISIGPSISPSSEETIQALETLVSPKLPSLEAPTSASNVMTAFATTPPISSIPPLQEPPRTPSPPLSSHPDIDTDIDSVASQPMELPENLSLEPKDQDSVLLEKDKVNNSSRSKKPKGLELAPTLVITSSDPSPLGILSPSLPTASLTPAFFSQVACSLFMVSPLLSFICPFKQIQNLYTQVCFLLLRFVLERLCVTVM
A digest of the protocol: as §1

The next assay concerns the target T6, ELF3 (Homo sapiens, UniProt P78545 1-371).
T6 sequence: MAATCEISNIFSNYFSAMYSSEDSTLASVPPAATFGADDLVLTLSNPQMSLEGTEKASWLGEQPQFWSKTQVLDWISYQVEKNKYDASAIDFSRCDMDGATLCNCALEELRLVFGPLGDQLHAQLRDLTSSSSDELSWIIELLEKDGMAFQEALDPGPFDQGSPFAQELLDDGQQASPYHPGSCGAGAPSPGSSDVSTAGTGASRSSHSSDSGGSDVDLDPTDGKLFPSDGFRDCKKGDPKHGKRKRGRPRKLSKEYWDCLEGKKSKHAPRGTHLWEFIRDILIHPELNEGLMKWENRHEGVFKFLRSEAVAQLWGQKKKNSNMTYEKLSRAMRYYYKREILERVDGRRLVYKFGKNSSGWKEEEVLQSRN
A digest of the protocol: as §1

The next assay concerns the target T7, ETV3L (Homo sapiens, UniProt Q6ZN32 1-361).
T7 sequence: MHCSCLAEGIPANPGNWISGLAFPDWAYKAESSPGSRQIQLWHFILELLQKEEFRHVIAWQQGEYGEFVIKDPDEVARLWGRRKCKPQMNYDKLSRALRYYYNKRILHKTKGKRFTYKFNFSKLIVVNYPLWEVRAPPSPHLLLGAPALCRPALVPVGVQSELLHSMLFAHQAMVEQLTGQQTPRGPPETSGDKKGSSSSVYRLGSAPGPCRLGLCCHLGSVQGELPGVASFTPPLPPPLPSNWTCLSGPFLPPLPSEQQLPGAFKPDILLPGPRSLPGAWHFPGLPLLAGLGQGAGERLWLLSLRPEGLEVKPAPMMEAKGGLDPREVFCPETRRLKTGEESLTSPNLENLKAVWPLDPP
The procedure, abridged:
as §1

The target of the next assay is T8, ETS2 (Homo sapiens, UniProt P15036 1-469).
T8 sequence: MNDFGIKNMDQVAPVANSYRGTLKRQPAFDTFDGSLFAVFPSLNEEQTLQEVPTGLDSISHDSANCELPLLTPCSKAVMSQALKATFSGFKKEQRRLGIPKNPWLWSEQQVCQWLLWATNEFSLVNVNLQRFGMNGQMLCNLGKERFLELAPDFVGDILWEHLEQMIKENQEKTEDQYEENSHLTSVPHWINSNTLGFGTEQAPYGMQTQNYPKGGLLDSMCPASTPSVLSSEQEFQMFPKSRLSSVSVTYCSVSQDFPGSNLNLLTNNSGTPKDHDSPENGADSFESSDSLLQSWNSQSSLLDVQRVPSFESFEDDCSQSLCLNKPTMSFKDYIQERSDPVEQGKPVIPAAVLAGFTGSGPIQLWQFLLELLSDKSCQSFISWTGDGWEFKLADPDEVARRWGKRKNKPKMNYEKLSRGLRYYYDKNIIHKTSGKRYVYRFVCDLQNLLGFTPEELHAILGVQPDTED
A digest of the protocol: as §1

In another assay the target is T9, SPDEF (Homo sapiens, UniProt O95238 1-335).
T9 sequence: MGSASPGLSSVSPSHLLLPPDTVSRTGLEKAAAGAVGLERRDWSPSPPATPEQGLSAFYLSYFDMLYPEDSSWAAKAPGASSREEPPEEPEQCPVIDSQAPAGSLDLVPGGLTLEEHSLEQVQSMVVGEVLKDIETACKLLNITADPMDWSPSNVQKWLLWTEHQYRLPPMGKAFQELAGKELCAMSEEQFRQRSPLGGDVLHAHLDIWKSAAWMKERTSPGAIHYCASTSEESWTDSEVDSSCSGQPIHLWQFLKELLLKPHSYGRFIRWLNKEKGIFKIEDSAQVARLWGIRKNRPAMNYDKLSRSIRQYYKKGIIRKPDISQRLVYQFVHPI
A digest of the protocol:
as §1

The next assay concerns the target T10, ETV7 (Homo sapiens, UniProt Q9Y603 1-341).
T10 sequence: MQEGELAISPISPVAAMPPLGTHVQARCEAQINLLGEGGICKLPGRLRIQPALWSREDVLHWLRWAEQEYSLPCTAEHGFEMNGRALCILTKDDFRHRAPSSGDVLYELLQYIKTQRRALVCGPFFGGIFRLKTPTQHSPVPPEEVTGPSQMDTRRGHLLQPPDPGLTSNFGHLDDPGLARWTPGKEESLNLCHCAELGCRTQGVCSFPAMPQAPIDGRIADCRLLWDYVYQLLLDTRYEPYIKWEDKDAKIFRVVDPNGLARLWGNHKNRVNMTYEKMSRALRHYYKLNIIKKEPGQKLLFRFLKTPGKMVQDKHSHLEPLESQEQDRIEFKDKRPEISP
The procedure, abridged:
as §1

The target in the next assay is T11, ETV3 (Homo sapiens, UniProt P41162-2 1-143).
T11 sequence: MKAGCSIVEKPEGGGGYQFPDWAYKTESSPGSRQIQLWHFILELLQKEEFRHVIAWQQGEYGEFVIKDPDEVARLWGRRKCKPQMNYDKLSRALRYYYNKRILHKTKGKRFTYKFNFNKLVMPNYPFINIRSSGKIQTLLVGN
The procedure, abridged:
as §1

For the next assay, the target named is ETV6 (Homo sapiens, UniProt P41212 1-452). A digest of the protocol: as §1
Chain of ETV6 (P41212 whole entry): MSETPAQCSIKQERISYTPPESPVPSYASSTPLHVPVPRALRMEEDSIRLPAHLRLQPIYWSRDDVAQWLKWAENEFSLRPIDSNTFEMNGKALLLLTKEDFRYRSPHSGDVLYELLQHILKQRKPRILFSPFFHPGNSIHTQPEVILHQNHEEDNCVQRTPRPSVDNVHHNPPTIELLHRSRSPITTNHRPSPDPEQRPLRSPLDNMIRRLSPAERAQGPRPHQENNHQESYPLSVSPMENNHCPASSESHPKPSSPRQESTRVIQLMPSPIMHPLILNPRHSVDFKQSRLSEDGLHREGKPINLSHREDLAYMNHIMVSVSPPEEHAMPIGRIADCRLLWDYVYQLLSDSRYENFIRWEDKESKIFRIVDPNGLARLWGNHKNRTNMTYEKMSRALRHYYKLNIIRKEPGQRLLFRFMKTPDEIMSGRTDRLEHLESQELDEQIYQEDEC

Chain of ELF1 (P32519 whole entry): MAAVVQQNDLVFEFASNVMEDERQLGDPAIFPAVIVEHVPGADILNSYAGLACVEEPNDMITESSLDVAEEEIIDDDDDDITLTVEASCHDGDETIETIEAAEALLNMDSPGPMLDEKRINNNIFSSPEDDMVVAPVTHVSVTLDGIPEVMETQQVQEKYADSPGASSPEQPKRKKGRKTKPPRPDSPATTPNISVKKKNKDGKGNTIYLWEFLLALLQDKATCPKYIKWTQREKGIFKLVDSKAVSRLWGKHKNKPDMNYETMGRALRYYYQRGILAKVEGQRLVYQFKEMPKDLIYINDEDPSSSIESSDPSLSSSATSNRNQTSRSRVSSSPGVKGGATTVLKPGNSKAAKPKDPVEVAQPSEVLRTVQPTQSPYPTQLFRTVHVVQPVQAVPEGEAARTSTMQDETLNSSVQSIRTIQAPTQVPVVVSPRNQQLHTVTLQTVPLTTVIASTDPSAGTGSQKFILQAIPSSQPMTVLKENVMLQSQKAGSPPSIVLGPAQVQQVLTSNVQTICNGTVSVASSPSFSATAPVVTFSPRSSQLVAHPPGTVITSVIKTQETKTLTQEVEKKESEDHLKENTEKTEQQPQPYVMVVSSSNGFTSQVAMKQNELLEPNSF
Chain of ELF4 (Q99607 whole entry): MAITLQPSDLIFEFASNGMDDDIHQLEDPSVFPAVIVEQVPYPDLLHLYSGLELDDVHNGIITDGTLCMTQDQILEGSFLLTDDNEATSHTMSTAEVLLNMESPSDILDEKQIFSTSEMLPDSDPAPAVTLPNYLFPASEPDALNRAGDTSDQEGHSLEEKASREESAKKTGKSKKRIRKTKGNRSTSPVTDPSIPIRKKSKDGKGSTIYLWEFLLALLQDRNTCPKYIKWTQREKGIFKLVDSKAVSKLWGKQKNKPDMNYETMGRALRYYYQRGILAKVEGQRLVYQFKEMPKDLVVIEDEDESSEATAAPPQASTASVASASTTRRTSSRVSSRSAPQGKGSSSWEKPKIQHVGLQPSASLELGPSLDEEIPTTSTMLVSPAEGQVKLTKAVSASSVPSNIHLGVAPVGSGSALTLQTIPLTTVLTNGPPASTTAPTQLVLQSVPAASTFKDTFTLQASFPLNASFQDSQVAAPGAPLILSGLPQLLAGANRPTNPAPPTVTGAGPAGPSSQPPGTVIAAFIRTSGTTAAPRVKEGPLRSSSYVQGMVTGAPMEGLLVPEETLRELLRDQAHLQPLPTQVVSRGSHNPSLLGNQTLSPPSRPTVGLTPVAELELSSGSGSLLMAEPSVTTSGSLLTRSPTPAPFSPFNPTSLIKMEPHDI

Consider CATGCG, for which the binding signal with GABPA is 1.06 fold enrichment (6-mer frequency, TF over GST control); in the assay with ERG it was 1.03 fold enrichment (6-mer frequency, TF over GST control); in the assay with ELF1 it was 1.07 fold enrichment (6-mer frequency, TF over GST control); in the assay with EHF, 1.06 fold enrichment (6-mer frequency, TF over GST control); in the assay with SPIC it was 1 fold enrichment (6-mer frequency, TF over GST control); with ELF4, 1.02 fold enrichment (6-mer frequency, TF over GST control). Also, the binding signal in the assay with ELK4 is 1.11 fold enrichment (6-mer frequency, TF over GST control); with ELF3 it was 1.29 fold enrichment (6-mer frequency, TF over GST control); with ETV3L it was 1.01 fold enrichment (6-mer frequency, TF over GST control); with ETS2, 1 fold enrichment (6-mer frequency, TF over GST control); in the assay with SPDEF it was 1.01 fold enrichment (6-mer frequency, TF over GST control); in the assay with ETV7, 1.21 fold enrichment (6-mer frequency, TF over GST control). Moreover, the binding signal is 1.03 fold enrichment (6-mer frequency, TF over GST control) with ETV3 and 1.16 fold enrichment (6-mer frequency, TF over GST control) with ETV6.

For the origin of these results see PMC7862700, “An all-to-all approach to the identification of sequence-specific readers for epigenetic DNA modifications on cytosine”.
